# miR122 inh = inhibitors of miR-122 in Huh7 cells. 340,000 tested, 0.3% active. AID 602342. Huh7 miR-122 Renilla luciferase sensor, 48 h; neutral wells = 0, positive control = 100. activation (reporter increase), % at 12.5 µM;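 active = mean replicate activation score at least 90 and every replicate individually at or above 90; inconclusive = only one of the two criteria met; inactive = neither criterion met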;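 note: higher luciferase means less miR-122 activity so hits act as miR-122 inhibitors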
# Env fusion inh = HIV envelope-mediated fusion inhibition. 360,000 tested, 1.1% active. inhibition, % at 12.3 µM. HeLa-JRFL Env/CEM21 cell fusion, luciferase. AID 651610;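 active = mean replicate inhibition score of at least 50 and every replicate individually at or above 50; inconclusive = only one of the two criteria met; inactive = mean below 50 and not all replicates reaching 50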;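 note: 0% = plate neutral controls and 100% = maraviroc near 300 nM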
# Wnt bcat act = activators of Wnt/beta-catenin signaling | Wnt/beta-catenin reporter cell assay, activator, plate reader | activation, % at 9.35 µM | 300,000 tested, 1.2% active; in the data active = activation above about 30%, passing the limit was not always enough; inconclusive = no clear call, values can overlap the other calls;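 note: 0% = neutral control wells and 100% = positive control wells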
# esBAF inh = inhibitors of esBAF chromatin remodeling in mouse ES cells | reporter increase, % at 12.5 µM | AID 602393 | 350,000 tested, 2% active | Bmi1-luciferase knock-in reporter, 24 h; 100% = twice the neutral-well signal; in the data active = activation above about 40%; inconclusive = no clear call, values can overlap the other calls;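 note: 0% = median of the plate's neutral control wells and 100% = double that signal; a rise in the Bmi1 reporter signal indicates esBAF inhibition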
# MITF TRPM1 HTS = activators of MITF-driven TRPM1 promoter activity in SK-MEL-5 cells | activation, % at 12.5 µM | 300,000 tested, 0.75% active | AID 588334 | SK-MEL-5 TRPM1-promoter luciferase, 24 h; % of positive control, neutral wells = 0;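 active = mean activation of at least 80% with every replicate also reaching 80%; inconclusive = mean reaches 80% but some replicate falls short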;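 note: 0% = neutral control wells and 100% = parthenolide positive control wells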
# Active calls of the source: *; ? = inconclusive; . = not tested or not shown; [ ] = remark or other dose. An excerpt weighted towards active compounds, which were near 3.4% of everything screened.
SMILES,miR122 inh,Env fusion inh,Wnt bcat act,esBAF inh,MITF TRPM1 HTS
CCOc1ccc(C(=O)Nc2ncccc2Cl)cc1,1.3,-11.4,.,65.9*,72.5
CSc1nnc(NC(=O)C2CCCCC2)s1,-1.9,-29.8,11.9,45.3*,34.2
C=C(C)CSc1nncn1/N=C/c1ccc(OC)cc1,-1.0,-129.9,.,49.6*,98.3*
N#Cc1ccccc1OCc1nnc(-c2ccccc2Br)o1,-1.4,-81.9,29.1,55.3*,159.1*
COc1cccc(-c2cc(C(=O)NCCc3ccccc3)no2)c1,9.5,-22.3,.,-7.1,0.0
O=C(Nc1ccc(F)cc1)N1C[C@H]2[C@@H](c3ccccc31)[C@@H](CO)N2C(=O)c1ccccn1,-12.8[16.7 µM],.,.,11.9,.
Cc1ccc(S(=O)(=O)/N=C(/Nc2ccccc2C)c2ccccc2)cc1,5.4,11.7,0.3,1.6,-2.4
O=C(/C=C(\Nc1cccc(Cl)c1)c1ccccc1)c1ccccc1,.,-79.7,25.7,.,.
Cc1ccc(NC(=O)c2cccc(NC(=O)/C=C/c3ccco3)c2)cc1C,.,-19.3,11.4,.,32.7
O=C(C[C@@H]1CC[C@H]2[C@@H](COC[C@H](O)CN2C(=O)Nc2ccc(Cl)c(Cl)c2)O1)NCc1ccncc1,3.2[16.7 µM],-8.1[16.7 µM],.,-2.1,.
CCOC(=O)c1cnn(-c2ccc(C)cc2)c1N,-2.5,-29.3,44.5*,56.1*,76.9
O=C(Nc1cccc(-c2nc3ccccc3[nH]2)c1)c1cccc(NC(=O)c2ccco2)c1,0.3,-28.9,.,31.8,-86.9
Cc1ccc(OCC(=O)Nc2ccc(C)c(F)c2)c([N+](=O)[O-])n1,0.3,-53.0,-2.7,55.6*,114.1*
C[C@@H]1CCCCO[C@H](CN(C)S(=O)(=O)c2cn(C)cn2)[C@@H](C)CN([C@H](C)CO)C(=O)c2cc(NC(=O)Nc3ccc(C(F)(F)F)cc3)ccc2O1,2.0[16.7 µM],-1.9[16.7 µM],.,2.7,.
COc1ccc2nc3ccccc3nc2c1,54.5,.,-1.8,41.6*,93.0*
CCc1nc(NC(C)(C)C)c2cnn(-c3ccccc3)c2n1,7.4,-20.3,26.9,73.5*,?
CCOC(=O)N1CCN(C(=O)C[C@H]2C[C@@]3(C(=O)OC)C(=C[C@H](C(C)(C)C)O[C@@H]3C)N(Cc3ccccc3)C2=O)CC1,.,20.1,-2.7,.,.
CCOc1ccc(-c2c(C(=O)N/N=C/c3ccccc3)nnn2-c2nonc2N)cc1,.,-2.0,33.5*,0.8,.
CCC(=O)Nc1ccc2c(c1)C(=O)N(C)C[C@H](OC)[C@@H](C)CN(C(=O)C1CC1)[C@H](C)CO2,.,.,.,-1.7,.
O=C(NC1CCCCC1)c1ccc(-c2ccccc2[N+](=O)[O-])o1,-0.5,-188.1,24.9,89.2*,11.2
O=C(NCc1ccccc1)C1=C[C@@H](c2csc3ccccc23)C[C@@H](OCCCCO)O1,.,81.3*,-15.7,.,.
CC1(C)CC(=O)c2cnc(N3CCc4ccccc4C3)nc2C1,.,.,16.4,68.6*,61.1
C[C@@H]1CN([C@@H](C)CO)S(=O)(=O)c2ccc(C3=CCCC3)cc2O[C@H]1CN(C)C(=O)Cc1ccncc1,-6.5[16.7 µM],-19.3[16.7 µM],.,-0.4,.
Cc1noc(C)c1S(=O)(=O)Nc1ccc2c(c1)C(=O)N([C@H](C)CO)C[C@@H](C)[C@@H](CN(C)C(=O)c1ccccc1)OCCCC[C@H](C)O2,1.5[16.7 µM],-13.9[16.7 µM],.,-2.1,.
Cn1nccc1NC(=O)Nc1cccc(Cl)c1,-9.1,-15.1,2.8,.,.
SMILES,miR122 inh,Env fusion inh,Wnt bcat act,esBAF inh,MITF TRPM1 HTS
C[C@@H]1CN([C@@H](C)CO)S(=O)(=O)c2ccc(C3=CCCCC3)cc2O[C@H]1CN(C)CC1CCCC1,5.9[16.7 µM],40.1[16.7 µM],.,2.7,.
O=C(Nc1cc2c(cc1Cl)OCCCO2)c1ccc(F)cc1,.,-105.7,50.9*,.,76.1
C[C@H]1CN([C@@H](C)CO)C(=O)c2ccccc2-c2ccccc2CO[C@H]1CN(C)Cc1ccc(F)cc1,.,73.0*[16.7 µM],.,-5.0,.
C[C@@H]1CCCCO[C@@H](CN(C)Cc2ccc(C(=O)O)cc2)[C@H](C)CN([C@H](C)CO)C(=O)c2cc(NC(=O)Cc3ccccc3)ccc2O1,4.4[16.7 µM],0.2[16.7 µM],.,-6.3,.
O=C(Nc1cc(F)ccc1F)N1C[C@@H]2[C@H](c3ccccc31)[C@H](CO)N2CC1CCCC1,-2.8[16.7 µM],.,.,-2.2,.
C[C@@H]1CN([C@@H](C)CO)C(=O)c2cc(C#CC3CC3)cnc2O[C@@H]1CN(C)C(=O)c1ccccc1,-1.3[16.7 µM],-7.7[16.7 µM],.,-0.1,.
Cc1ccc(C(=O)NC(=S)NCC2CCCO2)cc1 (centres undefined),-1.3,.,.,?,?
O=C(CSc1cccs1)Nc1cccc2ccccc12,-7.1,.,-0.2,71.7*,65.4
COc1cccc(NC(=O)N2C[C@H](O)COC[C@@H]3O[C@@H](CC(=O)NC4CCC4)CC[C@H]32)c1,-0.2[16.7 µM],.,.,0.9,.
NC(=O)NC[C@@H]1CC[C@@H](Cc2ccc(-c3ccccc3)cc2)O1,-2.5,.,.,69.0*,118.1*
CCOC(=O)c1cnn(-c2ccccc2)c1NC(=O)CN1CCCCC1,9.7,2.4,40.7*,-4.9,.
CCN1C(=O)[C@H]2[C@@H](c3ccc(C)cc3)N3C(=O)N(c4ccc(C)cc4)C(=O)[C@@]3(Cc3ccccc3)[C@H]2C1=O,-6.3,-78.5,14.1,5.0,-5.9
Cc1cccnc1NC(=O)Nc1ccc(F)cc1,6.7,.,0.2,51.2*,40.0
Cc1ccccc1NC(=S)c1nc2ccccc2[nH]1,5.8,-81.8,-1.6,49.1*,16.7
O=C(NCCc1c[nH]c2ccccc12)c1ccc(F)cc1F,.,-30.1,10.6,57.2*,48.2
COc1ccccc1NC(=O)N1C[C@@H](O)COC[C@@H]2O[C@@H](CC(=O)NCc3ccccc3)CC[C@H]21,-3.0[16.7 µM],14.2[16.7 µM],.,5.3,.
COc1cccc(CN2CCCCN3[C@H](C2)[C@H](c2ccc(-c4cccnc4)cc2)[C@@H]3CO)c1,6.2[16.7 µM],.,.,3.6,.
C[C@@H]1CN([C@@H](C)CO)C(=O)c2cc(NC(=O)c3ccccc3)ccc2O[C@@H](C)CCCCO[C@H]1CN(C)C(=O)Nc1cccc2ccccc12,11.8[16.7 µM],59.8*[16.7 µM],.,-19.6,.
Cc1nn2cc(-c3ccc(Cl)cc3)nc2s1,-1.6,-446.8,71.3*,-2.3,.
C[C@@H]1CCCCO[C@H](CN(C)C(=O)C2CCCCC2)[C@H](C)CN([C@@H](C)CO)C(=O)c2cc(NC(=O)Nc3ccccc3)ccc2O1,-5.5[16.7 µM],-8.4[16.7 µM],.,6.4,.
Cn1c(N2CCOCC2)c(/C=N/OC(=O)c2ccc(F)cc2)c2ccccc21,-5.8,59.3*,.,-7.0,.
COCC(=O)N1C[C@@H](C)[C@@H](OC)CN(C)C(=O)c2cc(NC(=O)C3CCC3)ccc2OC[C@H]1C,.,-9.2[16.7 µM],.,-6.6,.
CN(C)c1ccc(-n2cc3c(=O)n(C)c(=O)n(C)c3c2)cc1,6.5,.,.,70.7*,69.9
CC(=O)c1c(C)[nH]c(C(=O)Nc2ccc(Cl)c(S(=O)(=O)N(C)C)c2)c1C,.,-69.3,9.9,.,40.6
COc1cccc(Nc2nc(-c3ccc(O)cc3)cs2)c1,3.3,-46.1,.,35.9,90.3*
CC(C)c1ccc(NC(=O)c2cccc(Br)c2)cc1,18.6,-60.9,55.9*,.,70.8
CO[C@@H]1CN(C)C(=O)c2cc(NC(=O)Nc3ccc(Cl)cc3)ccc2OC[C@H](C)N(C)C[C@H]1C,.,59.9*[16.7 µM],.,2.8,.
CCN(CC)C(=O)c1cc2cc([N+](=O)[O-])ccc2s1,-11.2,.,0.0,2.9,16.4
